Data reported in PubChem BioAssay AID1159580 (chemical genetic matrix, 2015).
Out of some 5,500 compounds screened, about 2,000 (36%) were called active. About 18% were inconclusive and are not listed. No stated cut-off is given here; in the data, active means normalized growth mostly below about 0.91 (no sharp cut-off); inconclusive means no clear call, values can overlap the other calls; inactive means mostly above about 0.92. Some of the results follow.

Experiment: chemical genetic growth profiling, strain panel (AID 1159580);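 further: tested at 20 µM; growth read once vehicle control cultures reached saturation at 30 °C; 1 = growth at the plate median or of vehicle wells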
Details: growth OD
[1] = S. cerevisiae deletion strains, locus YDL101C, strain DUN1, stronger effect = lower value
[2] = S. cerevisiae deletion strains, locus YHR030C, strain SLT2, stronger effect = lower value
[3] = S. cerevisiae deletion strains, locus YHR079C, strain IRE1, stronger effect = lower value
[4] = S. cerevisiae deletion strains, locus YJL095W, strain BCK1, stronger effect = lower value
[5] = S. cerevisiae deletion strains, locus YJR066W, strain TOR1, stronger effect = lower value
[6] = S. cerevisiae deletion strains, locus YLR113W, strain HOG1, stronger effect = lower value
[7] = S. cerevisiae deletion strains, locus YNL183C, strain NPR1, stronger effect = lower value
[8] = S. cerevisiae deletion strains, locus YOR231W, strain MKK1, stronger effect = lower value
[9] = S. cerevisiae deletion strains, locus YPL256C, strain CLN2, stronger effect = lower value
[10] = S. cerevisiae deletion strains, locus YDR150W, strain NUM1, stronger effect = lower value
[11] = S. cerevisiae deletion strains, locus YMR307W, strain GAS1, stronger effect = lower value
[12] = S. cerevisiae deletion strains, locus YNL153C, strain GIM3, stronger effect = lower value
[13] = S. cerevisiae deletion strains, locus YNL322C, strain KRE1, stronger effect = lower value
[14] = S. cerevisiae deletion strains, locus YPL241C, strain CIN2, stronger effect = lower value

Measured: normalized growth

O=C1C(Cl)=C(Oc2cc(Cl)c(Cl)cc2Cl)C(=O)c2ccccc21
active: S. cerevisiae deletion strains, locus YAR019C, strain CDC15, stronger effect = lower value 0.215 | S. cerevisiae deletion strains, locus YBR136W, strain MEC1, stronger effect = lower value 0.516 | [1] 0.524 | S. cerevisiae deletion strains, locus YDL132W, strain cdc53, stronger effect = lower value 0.41 | S. cerevisiae deletion strains, locus YDL214C, strain PRR2, stronger effect = lower value 0.114 | S. cerevisiae deletion strains, locus YDR052C, strain DBF4, stronger effect = lower value 0.546 | S. cerevisiae deletion strains, locus YDR054C, strain cdc34, stronger effect = lower value 0.133 | S. cerevisiae deletion strains, locus YDR477W, strain SNF1, stronger effect = lower value 0.125 | S. cerevisiae deletion strains, locus YER123W, strain YCK3, stronger effect = lower value 0.122 | S. cerevisiae deletion strains, locus YER133W, strain GLC7, stronger effect = lower value 0.126 | S. cerevisiae deletion strains, locus YFL029C, strain CAK1, stronger effect = lower value 0.236 | S. cerevisiae deletion strains, locus YFR019W, strain FAB1, stronger effect = lower value 0.104 | S. cerevisiae deletion strains, locus YFR028C, strain CDC14, stronger effect = lower value 0.149 | S. cerevisiae deletion strains, locus YGR040W, strain KSS1, stronger effect = lower value 0.14 | S. cerevisiae deletion strains, locus YGR052W, strain FMP48, stronger effect = lower value 0.126 | S. cerevisiae deletion strains, locus YGR092W, strain DBF2, stronger effect = lower value 0.352 | [2] 0.122 | [3] 0.333 | S. cerevisiae deletion strains, locus YHR082C, strain KSP1, stronger effect = lower value 0.148 | S. cerevisiae deletion strains, locus YHR205W, strain SCH9, stronger effect = lower value 0.125 | [4] 0.114 | S. cerevisiae deletion strains, locus YJL128C, strain PBS2, stronger effect = lower value 0.11 | S. cerevisiae deletion strains, locus YJL157C, strain FAR1, stronger effect = lower value 0.303 | S. cerevisiae deletion strains, locus YJR066W, strain TOR1 (second series), stronger effect = lower value 0.119 | [5] 0.12 | S. cerevisiae deletion strains, locus YKL048C, strain ELM1, stronger effect = lower value 0.658 | S. cerevisiae deletion strains, locus YKL067W, strain YNK1, stronger effect = lower value 0.32 | S. cerevisiae deletion strains, locus YKL101W, strain HSL1, stronger effect = lower value 0.38 | S. cerevisiae deletion strains, locus YKL193C, strain SDS22, stronger effect = lower value 0.174 | S. cerevisiae deletion strains, locus YKL203C, strain TOR2, stronger effect = lower value 0.13 | [6] 0.171 | S. cerevisiae deletion strains, locus YLR133W, strain CKI1, stronger effect = lower value 0.294 | S. cerevisiae deletion strains, locus YLR403W, strain SFP1, stronger effect = lower value 0.197 | S. cerevisiae deletion strains, locus YML070W, strain DAK1, stronger effect = lower value 0.105 | S. cerevisiae deletion strains, locus YMR001C, strain CDC5, stronger effect = lower value 0.11 | S. cerevisiae deletion strains, locus YMR205C, strain PFK2 (second series), stronger effect = lower value 0.538 | S. cerevisiae deletion strains, locus YMR277W, strain FCP1, stronger effect = lower value 0.117 | S. cerevisiae deletion strains, locus YNL020C, strain ARK1, stronger effect = lower value 0.555 | [7] 0.128 | S. cerevisiae deletion strains, locus YNL207W, strain RIO2, stronger effect = lower value 0.537 | S. cerevisiae deletion strains, locus YNL222W, strain SSU72, stronger effect = lower value 0.522 | S. cerevisiae deletion strains, locus YNL307C, strain MCK1 (second series), stronger effect = lower value 0.246 | S. cerevisiae deletion strains, locus YOL078W, strain AVO1, stronger effect = lower value 0.161 | S. cerevisiae deletion strains, locus YOL136C, strain PFK27, stronger effect = lower value 0.11 | S. cerevisiae deletion strains, locus YOR061W, strain CKA2, stronger effect = lower value 0.519 | S. cerevisiae deletion strains, locus YOR119C, strain RIO1, stronger effect = lower value 0.118 | [8] 0.294 | S. cerevisiae deletion strains, locus YPL031C, strain PHO85, stronger effect = lower value 0.225 | S. cerevisiae deletion strains, locus YPL153C, strain RAD53, stronger effect = lower value 0.318 | S. cerevisiae deletion strains, locus YPL204W, strain HRR25, stronger effect = lower value 0.327 | S. cerevisiae deletion strains, locus YPL209C, strain IPL1, stronger effect = lower value 0.581 | [9] 0.183 | S. cerevisiae deletion strains, locus YPR025C, strain CCL1, stronger effect = lower value 0.543 | S. cerevisiae deletion strains, strain TSCII, stronger effect = lower value 0.345
inactive: S. cerevisiae deletion strains, locus YDL017W, strain CDC7, stronger effect = lower value 0.912 | S. cerevisiae deletion strains, locus YDL028C, strain MPS1, stronger effect = lower value 0.936 | S. cerevisiae deletion strains, locus YFL009W, strain cdc4, stronger effect = lower value 0.922 | S. cerevisiae deletion strains, locus YFR003C, strain YPI1, stronger effect = lower value 0.941 | S. cerevisiae deletion strains, locus YIL147C, strain SLN1, stronger effect = lower value 0.938 | S. cerevisiae deletion strains, locus YJR016C, strain ILV3, stronger effect = lower value 0.917 | S. cerevisiae deletion strains, locus YNL006W, strain LST8, stronger effect = lower value 0.95 | S. cerevisiae deletion strains, locus YOR329C, strain SCD5, stronger effect = lower value 0.94 | S. cerevisiae deletion strains, locus YPR111W, strain DBF20, stronger effect = lower value 0.897

O=C1CC(Nc2ccccc2)C=C1Nc1ccccc1 (centres undefined)
inactive: S. cerevisiae deletion strains, locus YAL013W, strain DEP1, stronger effect = lower value 1.01 | S. cerevisiae deletion strains, locus YBR229C, strain ROT2, stronger effect = lower value 1.03 | S. cerevisiae deletion strains, locus YCL061C, strain MRC1, stronger effect = lower value 1.01 | [1] 1.01 | S. cerevisiae deletion strains, locus YDL134C, strain PPH21, stronger effect = lower value 1.02 | [10] 1.02 | S. cerevisiae deletion strains, locus YEL061C, strain CIN8, stronger effect = lower value 1.01 | S. cerevisiae deletion strains, locus YGR078C, strain PAC10, stronger effect = lower value 1.01 | [2] 1.01 | S. cerevisiae deletion strains, locus YHR087W, strain rtc3, stronger effect = lower value 1.02 | S. cerevisiae deletion strains, locus YJR043C, strain POL32, stronger effect = lower value 1.01 | S. cerevisiae deletion strains, locus YJR075W, strain HOC1, stronger effect = lower value 1.03 | S. cerevisiae deletion strains, locus YKL190W, strain CNB1, stronger effect = lower value 1.02 | S. cerevisiae deletion strains, locus YLR039C, strain RIC1, stronger effect = lower value 0.977 | S. cerevisiae deletion strains, locus YLR058C, strain SHM2 (second series), stronger effect = lower value 1.03 | S. cerevisiae deletion strains, locus YLR085C, strain ARP6, stronger effect = lower value 0.968 | S. cerevisiae deletion strains, locus YLR262C, strain YPT6, stronger effect = lower value 1.02 | S. cerevisiae deletion strains, locus YML094W, strain GIM5, stronger effect = lower value 1.01 | S. cerevisiae deletion strains, locus YMR219W, strain ESC1, stronger effect = lower value 1.03 | S. cerevisiae deletion strains, locus YMR263W, strain SAP30, stronger effect = lower value 1 | [11] 1.02 | [12] 1 | S. cerevisiae deletion strains, locus YNL298W, strain CLA4 (second series), stronger effect = lower value 0.979 | [13] 1.01 | S. cerevisiae deletion strains, locus YNR030W, strain Alg12, stronger effect = lower value 1.01 | S. cerevisiae deletion strains, locus YPL055C, strain LGE1, stronger effect = lower value 1.09 | [14] 0.998 | S. cerevisiae deletion strains, locus YPR135W, strain CTF4, stronger effect = lower value 0.966 | S. cerevisiae strains, strain wild type, stronger effect = lower value 1.02

NC(=O)OCC(COC(N)=O)c1ccccc1
inactive: S. cerevisiae deletion strains, locus YAL040C, strain CLN3, stronger effect = lower value 1.03 | S. cerevisiae deletion strains, locus YCL061C, strain MRC1 (second series), stronger effect = lower value 1.01 | [10] 1 | S. cerevisiae deletion strains, locus YDR363W, strain ESC2, stronger effect = lower value 1 | S. cerevisiae deletion strains, locus YER002W, strain NOP16, stronger effect = lower value 0.999 | S. cerevisiae deletion strains, locus YGR229C, strain SMI1, stronger effect = lower value 0.991 | [2] 0.975 | [3] 0.991 | [4] 0.959 | [5] 0.932 | [6] 0.99 | [11] 0.985 | [12] 1.04 | S. cerevisiae deletion strains, locus YNL175C, strain NOP13, stronger effect = lower value 0.999 | [7] 0.945 | S. cerevisiae deletion strains, locus YNL197C, strain WHI3, stronger effect = lower value 1 | S. cerevisiae deletion strains, locus YNL224C, strain SQS1, stronger effect = lower value 1.03 | [13] 1.02 | S. cerevisiae deletion strains, locus YOR083W, strain WHI5 (second series), stronger effect = lower value 1.02 | [8] 0.976 | [14] 1.01 | [9] 0.976
